Shown are actives, neighbours in structure and some others; about 19% of the full set was active somewhere.
DT40 TDP1 no CPT: qHTS for Inhibitors of human tyrosyl-DNA phosphodiesterase 1 (TDP1): qHTS in cells in absence of CPT; AID 686978, 2013; actives 15% (n = 420,000); DT40 Tdp1-/- hTDP1 cells, no CPT, ATP luminescence, 48 h; Potency, µM (top dose mostly 46.2 µM), inactives show top-dose activity change, negative = growth inhibition, usual class: inhibitors; note: potency is the fitted concentration of half-maximal effect; % is set by controls: 0 for no effect and ±100 for the full control effect; nearly all actives have a fitted effect of over 55% in size
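Stably hTDP1-transfected Tdp1-null chicken DT40 cells were treated with library compounds minus camptothecin and grown for at least 48 hr at 37 °C, after which cellular ATP was quantified by luminescence.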
SW480 rereplic: A quantitative high throughput screen for small molecules that induce DNA re-replication in SW480 colon adenocarcinoma cells; SW480 DNA re-replication, Hoechst DNA content imaging, 48 h; Potency, µM (top dose mostly 46.1 µM), for inactives: top-dose re-replication activation, usual class: activators; actives 1.8% (n = 340,000); AID 624297, 2012; note: potency is the fitted concentration of half-maximal effect; % of control where 0% means no effect; nearly all actives have a fitted effect of over 55% in size
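Hoechst fluorescence of nuclei (405 nm excitation, 500-530 nm emission) measured by plate-scanning imager after 48 hr compound exposure at 37 C; re-replication scored as increased number of nuclei with elevated intensity.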
IL1B secr inh: qHTS for Inhibitors of Inflammasome Signaling: IL-1-beta AlphaLISA Primary Screen | THP-1 LPS/ATP IL-1B secretion, AlphaLISA, 16 h; active compounds read low | activity change, % at 57.5 µM | actives 4.7% (n = 360,000) | AID 743279, 2014; in the data active = activity change below about -50%; inconclusive = mostly about -30% to -49%; note: % is set by controls: 0 for no effect and ±100 for the full control effect
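Secreted IL-1B measured by AlphaLISA bead assay after 16 h compound exposure of THP-1 cells; compounds (final up to 57.5 uM) added 1 h before LPS (250 ng/mL) and ATP (1.25 mM) stimulation; lower signal means less secretion.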
MCF10A rerep: A quantitative high throughput screen for small molecules that induce DNA re-replication in MCF 10a normal breast cells; actives 2.9% (n = 350,000); MCF 10A DNA re-replication, Hoechst nuclear intensity, 48 h; Potency, µM (top dose mostly 46.1 µM), for inactives: at the top dose activity, positive = re-replication, most hits filed as activators; note: potency is the fitted concentration of half-maximal effect; % of control where 0% means no effect; nearly all actives have a fitted effect of over 50% in size
TDP1 cell CPT: qHTS for Inhibitors of human tyrosyl-DNA phosphodiesterase 1 (TDP1): qHTS in cells in presence of CPT | actives 12% (n = 420,000) | chicken DT40 Tdp1-/-;hTDP1 cells + 20 nM CPT, ATP luminescence, 48 h | Potency, µM (top dose mostly 46.2 µM), for inactives: at the top dose activity change, negative = growth inhibition, most hits filed as inhibitors | AID 686979, 2013; note: potency is the fitted concentration of half-maximal effect; % is set by controls: 0 for no effect and ±100 for the full control effect; nearly all actives have a fitted effect of over 55% in size
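Cell growth measured by CellTiter-Glo luminescence after a minimum 48 h, 37 C compound exposure with 20 nM CPT in Tdp1-knockout DT40 cells stably expressing hTDP1, seeded 400/well; qHTS titration format.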
Chronic BCR inh: qHTS Assay to Find Inhibitors of Chronic Active B-Cell Receptor Signaling; actives 0.05% (n = 340,000); Potency, µM (highest dose often 46.1 µM), for the others: at the top dose activity change, negative = inhibition, usual class: inhibitors; ABC-DLBCL IkBa-CBG/CBR reporter, luminescence ratio, 4 h; active = well fitted inhibition curve with a large enough effect in the signal ratio, with a control signal flat, not every such curve was filed as active; inconclusive = small, poorly fitted or top-dose-only effect, or effect the other way, or a change in a side signal; the % refers to the signal ratio;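 note: potency is the fitted concentration of half-maximal effect; plate controls were basal doxycycline-induced cells for no effect and cells given 10 µM MG132 for full effect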
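TMD8 ABC-DLBCL cells carrying doxycycline-inducible green luciferase fused to IkappaBalpha plus unfused red luciferase were exposed to compounds (up to 46 uM) for 4 hrs at 37C. Activity came from the overlap-corrected green/red luminescence ratio.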
* hit, by the source's call; ? = inconclusive; / = no result given. Unless noted, calls come from the whole dose curve; as a rule, active = well fitted curve in the direction sought with a large enough effect; inconclusive = small, poorly fitted or top-dose-only effect, or another doubt; inactive = no such curve, though single readings can be large; an effect the other way counts as inactive or inconclusive.

SMILES	DT40 TDP1 no CPT	SW480 rereplic	IL1B secr inh	MCF10A rerep	TDP1 cell CPT	Chronic BCR inh
COc1ccc(CNS(=O)(=O)c2c(C(=O)N3CCCCCC3)c(C)n(C)c2C)cc1	6.3%	-0.7%	-15.8	-1.1%	-7.2%	-10.3%
COc1cc(NC(=O)N2CCC(CN3CCCCCC3)CC2)cc(OC)c1OC	-1.7%	/	/	/	2.3%	/
O=C(NCc1ccccc1)c1cccc(COc2ccccc2Cl)c1	-24.3%	0.9%	-63.1*	?	-14.7%	9.7%
O=C(Nc1ccc(Nc2ccccc2)cc1)c1c(F)c(F)c(F)c(F)c1F	6.51µM*	22.9%	-68.4*	13.1%	6.51µM*	?
CCOc1ccc2c(c1)n([O-])c1c([n+]2=O)CCCC1	?	-1.0%	9.9	-3.4%	13µM*	17.8%
CCc1ccc(C(=O)NC2=NC(c3ccccc3F)CC(=O)N2)cc1 (configuration not stated)	2.3%	/	/	/	-7.9%	/
Cc1ccn2cc(-c3ccc(NC(=O)c4ccco4)cc3)nc2c1	?	?	-91.7*	?	?	?
O=C(Cn1cc(C(F)(F)F)cc(Cl)c1=O)NC1CCS(=O)(=O)C1 (configuration not stated)	6.7%	3.0%	14.2	11.4%	-2.1%	1.5%
CCOC(=O)c1ccc(NC(=O)Cn2ncc(Cl)c(Cl)c2=O)cc1	2.31µM*	2.59µM*	-100.2*	2.59µM*	2.31µM*	?
CC(C)[C@@H]1Cc2[nH][nH]c(=O)c2[C@H](C(C)C)O1	-23.6%	/	-9.6	/	-16.1%	/
CCCOC(=O)CSc1ncnc2sc3c(c12)CCC(C)C3 (configuration not stated)	-23.9%	/	/	/	-18.4%	/
C/C(=N\Nc1ccc(Cl)c(Cl)c1)c1ccc(-n2ccnc2)cc1	?	?	-65.1*	?	?	?
O=C(c1cnc(N2CCCCC2)c2ccccc12)N1CCN(c2ccc(F)cc2)CC1	16.4µM*	/	/	/	23.1µM*	/
O=C(NC1CCCC1)c1cnn(-c2ccc(F)cc2F)c1C1CCNCC1	?	/	/	/	-24.3%	/
COc1ccc(-n2cc(-c3ccccc3)c3c(NCCc4ccc(OC)c(OC)c4)ncnc32)cc1	20.6µM*	/	/	/	23.1µM*	-1.7%
CCOc1cc(/C=C(\CC(=O)O)c2nc3ccccc3s2)ccc1OCC(=O)Nc1cccc(C(F)(F)F)c1	?	-5.9%	-8.0	?	?	/
CC(C)N1CCCC(C)(C(=O)Nc2ccccc2)C1 (configuration not stated)	2.9%	/	14.3	/	0.8%	/
CCNc1nc(SC(C)C(=O)Nc2ccccc2)nc(N2CCOCC2)n1 (configuration not stated)	?	-1.2%	21.2	-2.3%	?	?
COc1ccc(CCNc2ncnc3c2nnn3Cc2ccccc2)cc1OC	?	-9.3%	-11.0	?	23.1µM*	-4.8%
O=S(=O)(NCc1cn2ccsc2n1)c1ccc2c(c1)OCCO2	23.1µM*	-6.9%	30.4	-2.4%	?	?
CN(C)c1ccc(C(CNC(=O)c2ccccc2C(F)(F)F)N2CCOCC2)cc1 (configuration not stated)	-19.8%	/	/	/	-9.6%	/
CC(C)c1ccc(NC(=O)CN2C(=O)CSc3ccc(S(=O)(=O)N4CCCC4)cc32)cc1	16.4µM*	/	/	/	16.4µM*	/
C=C(C)CN1CCN(S(=O)(=O)c2ccc(C)c(N(C)S(=O)(=O)c3ccc(C)cc3)c2C)CC1	10.3µM*	1.3%	-1.1	?	23.1µM*	5.5%
Cc1ccc(CN(Cc2ccco2)C(=O)c2ccccc2Br)o1	14.6µM*	/	/	/	11.6µM*	/
N#CCN(CC#N)C(=O)C1c2ccccc2Oc2ccccc21	?	-3.5%	-4.3	2.6%	?	0.2%
SMILES	DT40 TDP1 no CPT	SW480 rereplic	IL1B secr inh	MCF10A rerep	TDP1 cell CPT	Chronic BCR inh
Cc1c(NC(=O)C(F)(F)F)ccc2nc3c(=O)n(C)c(=O)n(C)c3nc12	16.4µM*	/	/	/	?	/
COC(=O)N1c2ccccc2C=Cc2ccccc21	20.6µM*	?	10.0	?	?	?
COc1ccc(N2CCN(C(=O)CSc3nnc(C4CC4)n3C3CC3)CC2)cc1	-6.2%	/	7.1	/	-16.3%	/
COc1ccc2[nH]c(=O)c(CN(CC3CCCO3)C(=O)Nc3ccccc3OC)cc2c1 (configuration not stated)	10.3µM*	?	-61.7*	?	13µM*	-4.4%
COc1ccccc1NS(=O)(=O)c1cccc(C(=O)NCC2(N3CCCCC3)CCCCC2)c1	-22.3%	?	-5.7	9.9%	-19.6%	/
COc1ccc(-c2nnc3c4ccccc4c(-c4ccccc4)nn23)cc1	-0.5%	/	/	/	10.9%	/
O=C(CCN1C(=O)/C(=C\c2ccccc2)SC1=S)NCCCN1CCOCC1	?	-2.0%	-27.0	?	?	?
CCOc1ccc(N)c(SSc2cc(OCC)ccc2N)c1	5.17µM*	17.0%	0.0	?	2.59µM*	?
Cc1ccc(Cn2nc(C)c(NC(=O)c3cc(-c4ccc5c(c4)OCO5)on3)c2C)cc1	?	?	3.0	?	16.4µM*	-2.5%
O=C(N/N=C/c1cn(-c2ccccc2)nc1-c1cccs1)c1ccncc1	?	24.2%	-5.9	0.0%	?	?
O=C(Nc1ccc2c(c1)CCC2)Nc1ccccc1Cl	-22.1%	17.7%	-68.7*	?	?	?
Cc1nc(C)c(-c2csc(Nc3ccc(N)cc3)n2)s1	16.4µM*	1.2%	-19.2	26.8%	?	-3.6%
O=C(c1ccc2c(c1)OCO2)c1ccc[nH]1	-20.2%	/	-10.8	/	-21.8%	/
CCn1cc(C(=O)NCC(OC)OC)c(=O)c2cc(S(=O)(=O)N3CCC(C)CC3)ccc21	10.3µM*	8.8%	-6.5	?	?	?
CCN(CC)C(=O)/C(=C/c1cn(S(=O)(=O)N(C)C)c2ccccc12)NC(=O)c1ccc(OC)cc1	20.6µM*	?	5.0	?	?	17.2%
O=C(Nc1cccc(C(F)(F)F)c1)c1cccnc1	-15.4%	-4.4%	-3.1	-0.9%	-24.2%	/

Screens: PubChem, National Center for Advancing Translational Sciences (NCATS)
